# Tests used:
# Test in all cases: DAPPL (digital affinity profiling via proximity ligation, sequencing); 10 mM Tris-HCl pH 7.5, 50 mM NaCl, 1 mM DTT, 4% glycerol, room temperature, 30 min; GST-TFs on glutathione beads, 16-mer random dsDNA library, 0.1% formaldehyde crosslink after washing; high values mean tight binding
# [1] = target: T1, FLI1 (Homo sapiens, UniProt Q01543 1-452); settings: protein: recombinant; tags: N-terminal GST; dsDNA, one strand shown
# T1 sequence: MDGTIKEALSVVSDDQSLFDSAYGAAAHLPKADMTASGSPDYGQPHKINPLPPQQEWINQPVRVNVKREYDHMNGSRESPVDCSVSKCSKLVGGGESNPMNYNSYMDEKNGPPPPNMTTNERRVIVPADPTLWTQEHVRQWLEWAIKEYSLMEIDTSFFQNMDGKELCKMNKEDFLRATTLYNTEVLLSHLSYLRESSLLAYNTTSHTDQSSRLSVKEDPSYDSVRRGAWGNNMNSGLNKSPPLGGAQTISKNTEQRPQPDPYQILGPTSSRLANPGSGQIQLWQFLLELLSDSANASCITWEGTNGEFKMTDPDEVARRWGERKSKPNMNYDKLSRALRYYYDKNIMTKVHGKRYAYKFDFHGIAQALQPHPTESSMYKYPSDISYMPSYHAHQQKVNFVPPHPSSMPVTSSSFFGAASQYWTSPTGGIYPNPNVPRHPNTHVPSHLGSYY
# Method in brief: (§1)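 Pools of DNA-barcoded human transcription factors, expressed in yeast as GST fusions on glutathione beads and combined with a tag-only sample, were incubated with 200 nmole of a 16-mer random double-stranded DNA library. Incubation took 30 min at room temperature in Tris/NaCl/DTT/glycerol buffer and was followed by washing, 0.1% formaldehyde crosslinking, proximity ligation (BsaI/T4 ligase, 1 h, 37 °C), PCR amplification and sequencing on an Illumina NextSeq500. Binding signal is the ratio of a hexamer's read frequency for a factor to its frequency for the tag-only sample.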
# [2] = target: T2, ELK1 (Homo sapiens, UniProt P19419 1-428); settings: protein: recombinant; tags: N-terminal GST; dsDNA, one strand shown
# T2 sequence: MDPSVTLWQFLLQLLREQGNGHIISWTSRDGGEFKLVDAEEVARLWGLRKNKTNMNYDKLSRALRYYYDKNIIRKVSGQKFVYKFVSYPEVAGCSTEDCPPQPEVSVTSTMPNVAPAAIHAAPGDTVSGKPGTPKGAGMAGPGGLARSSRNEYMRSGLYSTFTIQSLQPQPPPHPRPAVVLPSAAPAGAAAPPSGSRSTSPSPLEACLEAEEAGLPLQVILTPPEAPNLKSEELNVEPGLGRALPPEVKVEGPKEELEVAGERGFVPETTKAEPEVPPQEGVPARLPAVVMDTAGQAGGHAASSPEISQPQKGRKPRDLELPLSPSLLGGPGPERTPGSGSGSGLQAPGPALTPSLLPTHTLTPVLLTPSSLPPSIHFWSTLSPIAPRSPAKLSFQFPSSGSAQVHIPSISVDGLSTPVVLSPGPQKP
# Method in brief: as §1
# [3] = target: T3, GABPA (Homo sapiens, UniProt Q06546 1-454); settings: protein: recombinant; tags: N-terminal GST; dsDNA, one strand shown
# T3 sequence: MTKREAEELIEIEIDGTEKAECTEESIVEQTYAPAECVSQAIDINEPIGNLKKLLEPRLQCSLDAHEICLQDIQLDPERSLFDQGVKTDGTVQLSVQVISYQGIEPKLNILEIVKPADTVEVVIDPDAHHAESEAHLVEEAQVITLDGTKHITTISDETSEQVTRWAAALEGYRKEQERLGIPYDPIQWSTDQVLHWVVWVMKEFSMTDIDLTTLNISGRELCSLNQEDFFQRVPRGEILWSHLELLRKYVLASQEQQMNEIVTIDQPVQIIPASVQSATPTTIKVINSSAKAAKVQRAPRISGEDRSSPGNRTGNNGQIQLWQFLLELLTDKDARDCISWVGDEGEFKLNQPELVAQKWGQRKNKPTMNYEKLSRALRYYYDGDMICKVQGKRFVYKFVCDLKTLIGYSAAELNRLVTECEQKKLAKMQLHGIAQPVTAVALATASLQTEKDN
# Method in brief: as §1
# [4] = target: T4, ERG (Homo sapiens, UniProt P11308 1-479); settings: protein: recombinant; tags: N-terminal GST; dsDNA, one strand shown
# T4 sequence: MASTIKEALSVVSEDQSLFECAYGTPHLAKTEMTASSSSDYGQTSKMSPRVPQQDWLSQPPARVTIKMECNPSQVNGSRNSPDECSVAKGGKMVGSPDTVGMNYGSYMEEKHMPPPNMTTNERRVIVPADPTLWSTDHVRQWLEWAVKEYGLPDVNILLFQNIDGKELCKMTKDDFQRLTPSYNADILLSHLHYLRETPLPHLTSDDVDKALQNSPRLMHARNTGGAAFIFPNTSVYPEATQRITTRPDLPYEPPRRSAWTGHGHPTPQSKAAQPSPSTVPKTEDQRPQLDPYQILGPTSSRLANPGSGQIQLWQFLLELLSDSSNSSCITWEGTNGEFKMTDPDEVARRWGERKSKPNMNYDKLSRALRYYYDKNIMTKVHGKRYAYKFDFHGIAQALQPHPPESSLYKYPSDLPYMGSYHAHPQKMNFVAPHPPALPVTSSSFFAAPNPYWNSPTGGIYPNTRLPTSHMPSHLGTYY
# Method in brief: as §1
# [5] = target: ELF1 (Homo sapiens, UniProt P32519 1-619); settings: protein: recombinant; tags: N-terminal GST; dsDNA, one strand shown
# ELF1, sequence (P32519 whole entry): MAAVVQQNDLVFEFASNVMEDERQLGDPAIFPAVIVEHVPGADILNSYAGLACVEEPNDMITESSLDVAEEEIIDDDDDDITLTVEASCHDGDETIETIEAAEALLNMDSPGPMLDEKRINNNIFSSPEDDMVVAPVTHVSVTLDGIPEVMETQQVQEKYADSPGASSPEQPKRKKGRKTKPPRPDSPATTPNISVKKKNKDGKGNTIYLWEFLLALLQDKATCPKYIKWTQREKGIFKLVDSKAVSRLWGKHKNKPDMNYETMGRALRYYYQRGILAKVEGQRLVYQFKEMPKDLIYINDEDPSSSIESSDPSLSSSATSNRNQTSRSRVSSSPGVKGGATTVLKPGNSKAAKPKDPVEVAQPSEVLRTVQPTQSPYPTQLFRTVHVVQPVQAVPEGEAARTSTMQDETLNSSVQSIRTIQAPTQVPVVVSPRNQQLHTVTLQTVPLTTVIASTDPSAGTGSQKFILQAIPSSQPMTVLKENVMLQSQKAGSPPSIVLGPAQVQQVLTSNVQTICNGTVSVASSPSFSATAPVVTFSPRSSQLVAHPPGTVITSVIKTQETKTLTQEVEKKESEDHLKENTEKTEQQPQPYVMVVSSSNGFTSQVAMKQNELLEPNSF
# Method in brief: as §1
# [6] = target: T5, EHF (Homo sapiens, UniProt Q9NZC4 1-300); settings: protein: recombinant; tags: N-terminal GST; dsDNA, one strand shown
# T5 sequence: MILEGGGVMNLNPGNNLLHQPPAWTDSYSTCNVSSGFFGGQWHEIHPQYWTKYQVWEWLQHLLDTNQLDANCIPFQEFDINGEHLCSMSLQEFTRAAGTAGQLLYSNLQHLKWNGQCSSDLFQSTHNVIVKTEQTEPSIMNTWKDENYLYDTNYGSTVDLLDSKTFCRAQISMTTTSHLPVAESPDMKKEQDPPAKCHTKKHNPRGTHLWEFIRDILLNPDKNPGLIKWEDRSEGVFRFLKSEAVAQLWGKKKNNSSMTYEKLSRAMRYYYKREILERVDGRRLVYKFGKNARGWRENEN
# Method in brief: as §1
# [7] = target: SPI1 (Homo sapiens, UniProt P17947 1-270); settings: protein: recombinant; tags: N-terminal GST; dsDNA, one strand shown
# Method in brief: as §1
# [8] = target: SPIB (Homo sapiens, UniProt Q01892 1-262); settings: protein: recombinant; tags: N-terminal GST; dsDNA, one strand shown
# SPIB, sequence (Q01892 whole entry): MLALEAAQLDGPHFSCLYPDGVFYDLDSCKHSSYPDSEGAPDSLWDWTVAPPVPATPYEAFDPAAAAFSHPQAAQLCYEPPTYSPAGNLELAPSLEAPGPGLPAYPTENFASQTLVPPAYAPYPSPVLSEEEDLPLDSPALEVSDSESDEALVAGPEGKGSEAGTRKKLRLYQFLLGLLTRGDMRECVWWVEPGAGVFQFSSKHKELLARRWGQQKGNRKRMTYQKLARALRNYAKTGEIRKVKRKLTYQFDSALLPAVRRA
# Method in brief: as §1
# [9] = target: T6, ELK3 (Homo sapiens, UniProt P41970 1-407); settings: protein: recombinant; tags: N-terminal GST; dsDNA, one strand shown
# T6 sequence: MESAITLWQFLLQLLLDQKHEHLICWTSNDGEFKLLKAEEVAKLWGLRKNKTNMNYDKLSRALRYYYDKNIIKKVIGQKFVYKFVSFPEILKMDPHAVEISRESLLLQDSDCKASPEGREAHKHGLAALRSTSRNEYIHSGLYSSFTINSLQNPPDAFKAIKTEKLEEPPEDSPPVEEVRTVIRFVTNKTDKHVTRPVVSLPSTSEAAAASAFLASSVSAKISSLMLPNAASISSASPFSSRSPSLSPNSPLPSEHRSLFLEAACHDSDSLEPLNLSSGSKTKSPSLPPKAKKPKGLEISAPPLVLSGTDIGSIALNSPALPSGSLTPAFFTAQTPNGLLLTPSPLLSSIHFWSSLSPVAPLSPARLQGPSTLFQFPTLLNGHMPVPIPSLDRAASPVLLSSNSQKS
# Method in brief: as §1
# [10] = target: T7, FEV (Homo sapiens, UniProt Q99581 1-238); settings: protein: recombinant; tags: N-terminal GST; dsDNA, one strand shown
# T7 sequence: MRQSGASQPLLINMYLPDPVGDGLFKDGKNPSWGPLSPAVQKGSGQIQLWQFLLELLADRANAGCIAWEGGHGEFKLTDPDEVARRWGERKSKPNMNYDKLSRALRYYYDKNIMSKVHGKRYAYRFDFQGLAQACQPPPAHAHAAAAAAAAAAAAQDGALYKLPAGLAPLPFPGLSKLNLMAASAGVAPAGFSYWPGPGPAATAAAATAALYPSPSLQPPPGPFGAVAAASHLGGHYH
# Method in brief: as §1
# [11] = target: ETV5 (Homo sapiens, UniProt P41161 1-510); settings: protein: recombinant; tags: N-terminal GST; dsDNA, one strand shown
# ETV5, sequence (P41161 whole entry): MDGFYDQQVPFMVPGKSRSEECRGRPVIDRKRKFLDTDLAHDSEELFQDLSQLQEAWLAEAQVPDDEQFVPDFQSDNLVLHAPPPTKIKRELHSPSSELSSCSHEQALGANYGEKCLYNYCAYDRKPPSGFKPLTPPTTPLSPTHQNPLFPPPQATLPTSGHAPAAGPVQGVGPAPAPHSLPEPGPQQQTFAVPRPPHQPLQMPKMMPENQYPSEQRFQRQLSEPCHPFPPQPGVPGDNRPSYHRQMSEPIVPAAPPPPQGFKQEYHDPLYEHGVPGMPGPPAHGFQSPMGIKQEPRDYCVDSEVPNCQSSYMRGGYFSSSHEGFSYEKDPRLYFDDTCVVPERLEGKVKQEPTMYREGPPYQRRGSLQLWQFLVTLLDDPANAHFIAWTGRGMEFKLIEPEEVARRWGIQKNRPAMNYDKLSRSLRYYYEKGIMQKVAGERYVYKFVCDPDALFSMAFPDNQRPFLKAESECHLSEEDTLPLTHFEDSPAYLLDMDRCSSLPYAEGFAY
# Method in brief: as §1
# [12] = target: HSF1 (Homo sapiens, UniProt Q00613 1-529); settings: protein: recombinant; tags: N-terminal GST; chain copies: 3; dsDNA, one strand shown
# HSF1, sequence (Q00613 whole entry): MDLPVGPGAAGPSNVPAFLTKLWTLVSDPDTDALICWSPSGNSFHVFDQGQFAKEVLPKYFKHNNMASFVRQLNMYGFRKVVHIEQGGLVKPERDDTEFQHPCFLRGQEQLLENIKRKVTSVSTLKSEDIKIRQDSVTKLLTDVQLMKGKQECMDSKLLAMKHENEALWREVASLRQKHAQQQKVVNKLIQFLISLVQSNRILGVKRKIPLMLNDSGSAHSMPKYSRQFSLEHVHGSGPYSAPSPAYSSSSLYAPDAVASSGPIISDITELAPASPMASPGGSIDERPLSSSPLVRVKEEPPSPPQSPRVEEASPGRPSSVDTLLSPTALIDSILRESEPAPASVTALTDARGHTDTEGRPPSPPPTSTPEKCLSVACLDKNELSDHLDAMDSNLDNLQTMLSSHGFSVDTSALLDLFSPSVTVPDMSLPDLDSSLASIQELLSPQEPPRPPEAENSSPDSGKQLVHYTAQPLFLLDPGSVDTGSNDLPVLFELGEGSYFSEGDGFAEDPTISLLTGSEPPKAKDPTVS
# Method in brief: as §1
# [13] = target: T8, SPIC (Homo sapiens, UniProt Q8N5J4 1-248); settings: protein: recombinant; tags: N-terminal GST; dsDNA, one strand shown
# T8 sequence: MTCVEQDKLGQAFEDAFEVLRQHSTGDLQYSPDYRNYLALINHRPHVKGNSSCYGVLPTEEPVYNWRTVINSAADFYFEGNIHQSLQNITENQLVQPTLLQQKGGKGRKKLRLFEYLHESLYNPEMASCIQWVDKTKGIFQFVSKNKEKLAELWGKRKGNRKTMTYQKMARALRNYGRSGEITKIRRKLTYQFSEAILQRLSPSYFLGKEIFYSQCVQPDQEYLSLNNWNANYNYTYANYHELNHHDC
# Method in brief: as §1
# [14] = target: ELF4 (Homo sapiens, UniProt Q99607 1-663); settings: protein: recombinant; tags: N-terminal GST; dsDNA, one strand shown
# ELF4, sequence (Q99607 whole entry): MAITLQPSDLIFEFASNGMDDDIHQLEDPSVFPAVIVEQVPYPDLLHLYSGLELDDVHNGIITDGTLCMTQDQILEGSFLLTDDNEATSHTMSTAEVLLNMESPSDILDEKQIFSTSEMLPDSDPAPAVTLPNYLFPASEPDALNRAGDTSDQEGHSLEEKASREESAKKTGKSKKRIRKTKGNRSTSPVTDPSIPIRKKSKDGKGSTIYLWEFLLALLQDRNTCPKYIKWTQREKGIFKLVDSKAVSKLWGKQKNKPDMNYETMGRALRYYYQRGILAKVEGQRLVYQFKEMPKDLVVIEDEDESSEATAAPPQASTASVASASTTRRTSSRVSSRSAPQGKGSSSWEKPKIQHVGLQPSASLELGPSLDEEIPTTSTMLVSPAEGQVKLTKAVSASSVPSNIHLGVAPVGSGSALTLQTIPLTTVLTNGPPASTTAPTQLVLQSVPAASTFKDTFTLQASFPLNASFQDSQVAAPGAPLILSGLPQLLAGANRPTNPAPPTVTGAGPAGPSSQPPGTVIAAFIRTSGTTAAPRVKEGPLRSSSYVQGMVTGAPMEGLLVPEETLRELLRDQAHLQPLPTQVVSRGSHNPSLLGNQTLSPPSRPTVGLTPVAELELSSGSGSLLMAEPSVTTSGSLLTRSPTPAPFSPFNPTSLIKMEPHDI
# Method in brief: as §1
# [15] = target: T9, ELK4 (Homo sapiens, UniProt P28324-2 1-405); settings: protein: recombinant; tags: N-terminal GST; dsDNA, one strand shown
# T9 sequence: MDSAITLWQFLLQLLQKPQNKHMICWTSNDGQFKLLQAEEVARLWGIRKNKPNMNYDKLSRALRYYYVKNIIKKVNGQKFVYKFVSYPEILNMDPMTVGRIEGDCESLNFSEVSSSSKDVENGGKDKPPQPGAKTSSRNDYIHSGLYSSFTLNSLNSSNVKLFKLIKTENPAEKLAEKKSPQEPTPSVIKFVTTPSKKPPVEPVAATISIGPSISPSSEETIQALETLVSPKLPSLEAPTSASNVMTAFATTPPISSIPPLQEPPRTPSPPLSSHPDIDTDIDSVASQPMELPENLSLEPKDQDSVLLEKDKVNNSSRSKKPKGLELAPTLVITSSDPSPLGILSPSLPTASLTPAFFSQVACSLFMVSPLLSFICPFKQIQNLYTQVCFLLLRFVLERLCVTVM
# Method in brief: as §1
# [16] = target: T10, ETV2 (Homo sapiens, UniProt O00321 1-342); settings: protein: recombinant; tags: N-terminal GST; dsDNA, one strand shown
# T10 sequence: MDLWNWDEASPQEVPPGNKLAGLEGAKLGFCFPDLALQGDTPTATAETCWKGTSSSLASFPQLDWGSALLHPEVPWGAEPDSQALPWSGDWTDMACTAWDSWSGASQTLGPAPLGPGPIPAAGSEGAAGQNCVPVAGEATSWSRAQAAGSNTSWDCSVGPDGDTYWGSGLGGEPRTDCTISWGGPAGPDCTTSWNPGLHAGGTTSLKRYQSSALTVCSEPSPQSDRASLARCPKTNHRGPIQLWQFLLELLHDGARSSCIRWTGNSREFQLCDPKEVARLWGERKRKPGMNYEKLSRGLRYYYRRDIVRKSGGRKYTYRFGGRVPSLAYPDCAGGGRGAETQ
# Method in brief: as §1
# [17] = target: T11, ELF3 (Homo sapiens, UniProt P78545 1-371); settings: protein: recombinant; tags: N-terminal GST; dsDNA, one strand shown
# T11 sequence: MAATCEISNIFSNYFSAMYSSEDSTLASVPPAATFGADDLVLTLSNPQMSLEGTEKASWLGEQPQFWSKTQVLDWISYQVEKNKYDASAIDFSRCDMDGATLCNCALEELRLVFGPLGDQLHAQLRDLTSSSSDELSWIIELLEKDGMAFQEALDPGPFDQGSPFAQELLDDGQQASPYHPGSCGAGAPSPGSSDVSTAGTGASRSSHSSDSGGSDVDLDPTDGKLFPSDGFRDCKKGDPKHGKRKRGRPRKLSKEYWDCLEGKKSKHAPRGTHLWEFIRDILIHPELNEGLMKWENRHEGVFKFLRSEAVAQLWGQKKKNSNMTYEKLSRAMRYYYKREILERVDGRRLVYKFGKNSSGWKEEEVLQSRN
# Method in brief: as §1
# [18] = target: CRX (Homo sapiens, UniProt O43186 1-299); settings: protein: recombinant; tags: N-terminal GST; dsDNA, one strand shown
# CRX, sequence (O43186 whole entry): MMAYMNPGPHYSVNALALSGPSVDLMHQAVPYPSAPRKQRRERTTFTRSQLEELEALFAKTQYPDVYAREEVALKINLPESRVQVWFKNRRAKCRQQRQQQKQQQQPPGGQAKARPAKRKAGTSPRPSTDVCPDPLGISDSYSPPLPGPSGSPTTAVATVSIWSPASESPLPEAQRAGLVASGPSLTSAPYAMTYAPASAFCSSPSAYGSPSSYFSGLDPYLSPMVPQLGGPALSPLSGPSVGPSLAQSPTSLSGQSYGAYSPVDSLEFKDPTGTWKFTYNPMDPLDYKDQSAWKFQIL
# Method in brief: as §1
# [19] = target: ETV1 (Homo sapiens, UniProt P50549 1-477); settings: protein: recombinant; tags: N-terminal GST; dsDNA, one strand shown
# ETV1, sequence (P50549 whole entry): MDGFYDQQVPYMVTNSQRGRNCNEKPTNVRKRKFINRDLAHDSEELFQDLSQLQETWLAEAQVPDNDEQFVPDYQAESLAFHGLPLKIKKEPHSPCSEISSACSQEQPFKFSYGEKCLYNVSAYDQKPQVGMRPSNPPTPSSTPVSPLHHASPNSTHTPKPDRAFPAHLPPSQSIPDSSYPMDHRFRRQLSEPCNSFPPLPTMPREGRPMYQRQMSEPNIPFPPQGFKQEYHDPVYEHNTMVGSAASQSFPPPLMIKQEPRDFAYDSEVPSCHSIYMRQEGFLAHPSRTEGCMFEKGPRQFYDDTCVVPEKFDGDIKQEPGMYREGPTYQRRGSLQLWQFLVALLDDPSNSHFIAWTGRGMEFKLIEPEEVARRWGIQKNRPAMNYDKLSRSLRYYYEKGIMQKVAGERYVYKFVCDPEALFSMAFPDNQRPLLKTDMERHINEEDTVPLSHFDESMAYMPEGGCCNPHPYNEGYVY
# Method in brief: as §1
sequence,measurement,setting,value
CTACTT,binding signal,[1],"1.85 fold enrichment (6-mer frequency, TF over GST control)"
same,binding signal,[2],"1.77 fold enrichment (6-mer frequency, TF over GST control)"
same,binding signal,[3],"1.72 fold enrichment (6-mer frequency, TF over GST control)"
same,binding signal,[4],"1.96 fold enrichment (6-mer frequency, TF over GST control)"
same,binding signal,[5],"1.85 fold enrichment (6-mer frequency, TF over GST control)"
same,binding signal,[6],"1.92 fold enrichment (6-mer frequency, TF over GST control)"
same,binding signal,[7],"2.05 fold enrichment (6-mer frequency, TF over GST control)"
same,binding signal,[8],"1.96 fold enrichment (6-mer frequency, TF over GST control)"
same,binding signal,[9],"1.88 fold enrichment (6-mer frequency, TF over GST control)"
same,binding signal,[10],"2.08 fold enrichment (6-mer frequency, TF over GST control)"
same,binding signal,[11],"1.78 fold enrichment (6-mer frequency, TF over GST control)"
same,binding signal,[12],"1.44 fold enrichment (6-mer frequency, TF over GST control)"
same,binding signal,[13],"1.89 fold enrichment (6-mer frequency, TF over GST control)"
same,binding signal,[14],"1.82 fold enrichment (6-mer frequency, TF over GST control)"
same,binding signal,[15],"1.87 fold enrichment (6-mer frequency, TF over GST control)"
same,binding signal,[16],"1.84 fold enrichment (6-mer frequency, TF over GST control)"
same,binding signal,[17],"1.89 fold enrichment (6-mer frequency, TF over GST control)"
same,binding signal,[18],"1.78 fold enrichment (6-mer frequency, TF over GST control)"
same,binding signal,[19],"1.89 fold enrichment (6-mer frequency, TF over GST control)"
